Test: small molecules captured by biotinylated probe aFSTL3 – biochemical, small-molecule microarray, fluorescence 635/667, stem cell growth factor project, primary screen (AID 1064);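 further: measures binding of the biotinylated anti-FSTL3 antibody to printed compounds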
Conditions: higher = more signal

SMILES	composite z-score
COc1ccc(COC(=O)NN=C2C[C@@H](O)[C@@H](O)[C@@H]3[C@@H]4C(=O)N(C[C@@H]5CCCO5)C(=O)[C@@H]4CC[C@H]23)cc1	0.467
CCOC(=O)[C@H](Cc1ccccc1)NC(=O)CCC1CC(OC(=O)NCCc2ccc(F)cc2)CC2(CCCC(COC(=O)NCCC(C)C)O2)O1 (stereo not given in full)	-0.397
COC(=O)CC=C[C@@H](C)[C@@H](C=NOC[C@@H](O)[C@H]1O[C@@H]2OC(C)(C)O[C@@H]2[C@H]1O)OC	0.354
C[C@]12CCC3c4ccc(OCC5CO5)cc4CCC3C1CC[C@@H]2O (stereo not given in full)	0.157
CCOC(=O)CCN1C(=O)[C@H]2[C@H]3[C@H](O)[C@H](O)CC(=NO[C@@H]4O[C@H](CO)[C@@H](O)[C@H](O)[C@H]4O)[C@@H]3CC[C@H]2C1=O	-0.512
CC(CCN1CCCCc2nc(C)c(C)cc21)=NO[C@H](C)c1cn([C@@H]2COC[C@H]2O)nn1	-0.565
COc1ccc(COC(=O)NN=C2C[C@@H](O)[C@@H](O)[C@@H]3[C@@H]4C(=O)N(c5cccc(Oc6ccccc6)c5)C(=O)[C@@H]4CC[C@H]23)cc1	0.937
CC=CC1=C(CO)[C@H](O)[C@H]2O[C@H]2[C@@H]1O	-0.267
CC1(C)O[C@H]2OC([C@H](O)CON3C(=O)c4ccccc4C3=O)[C@H](O)[C@H]2O1 (stereo not given in full)	-0.437
CCOC(=O)NN=C1C[C@@H](O)[C@@H](O)[C@@H]2[C@@H]3C(=O)N(CC)C(=O)[C@@H]3CC[C@H]12	-0.431
CC(=O)OC[C@H]1O[C@@H](ON=C(C)CCC(=O)OC[C@H]2O[C@H](C#Cc3ccccc3)C=C[C@@H]2Oc2ccc(C)cc2)[C@H](OC(C)=O)[C@@H](OC(C)=O)[C@@H]1OC(C)=O	-0.65
Cc1cc2c(nc1C)CCCCN2CC(O)CN1CCCc2nc(-c3ccc(Br)cc3)ccc21 (stereo not given)	-0.193
CCOC(=O)CCN1C(=O)[C@H]2[C@H]3[C@H](O)[C@H](O)CC(=NOCC=C(C)CCC=C(C)C)[C@@H]3CC[C@H]2C1=O	0.149
CC(=O)OC[C@H]1O[C@@H](ON=C(C)CCN2CCCCc3nc(C)c(C)cc32)[C@H](OC(C)=O)[C@@H](OC(C)=O)[C@@H]1OC(C)=O	-0.587
CC(=O)OC[C@H]1O[C@H](CCON=C(C)C)C=C[C@@H]1OC(C)=O	-0.711
CCCNC(=O)OC[C@H]1O[C@H](CCON=C[C@@H](NS(=O)(=O)c2ccc(C)cc2)[C@H](C)C=CCC(=O)OC)C=C[C@@H]1Oc1ccc(OC)cc1	-0.341
CCCC[C@H]1CN2[C@@H](CC[C@@H](C)[C@@H]2c2ccc(Br)cc2)C(=O)O1	-0.333
CCC1=NOC(CCC2CC(OC(=O)NCc3cccc4c3OCO4)CC3(CCCC(COC(=O)NCCc4ccc(Cl)cc4)O3)O2)C1 (stereo not given)	-0.281
COc1ccc(O[C@H]2C=C[C@@H](C#Cc3ccccc3)O[C@@H]2CO)cc1	-0.213
CC(C)CON=C1[C@H]2CCn3c(=O)n(C)c(=O)n3[C@H]2[C@H](O)[C@@H]2O[C@H]12	-0.553
COC(=O)[C@@H]1CC[C@H](C)[C@@H](c2ccc(Br)cc2)N1C[C@@H](O)CN=[N+]=[N-]	-0.463
COC(=O)[C@H](C)NC(=O)CCC1CC(OC(=O)NCCc2ccc(F)cc2)CC2(CCCC(COC(=O)NCc3ccccc3)O2)O1 (stereo not given in full)	-0.749
O=C1C[C@H](c2ccccc2)[C@H](c2ccc(Br)cc2)O1	-0.295
COc1ccc(O[C@H]2C=C[C@@H](c3ccccc3)O[C@@H]2COC(=O)CCC(C)=NOC[C@@H](O)COCc2ccco2)cc1	0.776
O=C1[C@H]2[C@H]3[C@H](O)[C@H](O)CC(=NOCc4ccccc4)[C@@H]3CC[C@H]2C(=O)N1c1cccc(Oc2ccccc2)c1	-0.556
O=C1[C@H]2[C@H]3[C@H](O)[C@H](O)CC(=NOC[C@@H](O)COCc4ccco4)[C@@H]3CC[C@H]2C(=O)N1Cc1ccc2c(c1)OCO2	-0.622
CCOC(=O)[C@H](CC(C)C)NC(=O)CCC1CC(OC(=O)NCc2ccc3c(c2)OCO3)CC2(CCCC(COC(=O)NCc3ccccc3)O2)O1 (stereo not given in full)	-0.542
O=C1C2=CC[C@H]3C(=O)N(C4CCCCC4)C(=O)[C@H]3[C@H]2[C@H](O)[C@@H]2O[C@H]12	-0.115
C=CCOCC1CN2[C@@H](CC[C@@H](C)[C@@H]2c2ccc(Br)cc2)C(=O)O1 (stereo not given in full)	-0.155
CCOC(=O)[C@H](Cc1ccccc1)NC(=O)CCC1CC(OC(=O)NCc2ccc3c(c2)OCO3)CC2(CCCC(COC(=O)NCCOc3ccccc3)O2)O1 (stereo not given in full)	-0.288

— PubChem BioAssay
